CDC25B-CDK2 inh: human CDC25B-CDK2/CyclinA binding inhibition. HTRF CDC25B-CDK2/CyclinA binding, anti-His/anti-Flag; active compounds read high. z-score (concentration not given with the values). 94,000 compounds, 0.72% hits. P30305+P24941; in the data active means z-score above about 3.2
HIV TAR-Tat: HIV-1 TAR-Tat binding disruption. HIV-1 TAR RNA, Tat peptide displacement FRET; active compounds read high. z-score (no concentration beside the values). 100,000 compounds, 0.6% hits; active means z-score of 3 or more in at least 2 runs
Of the large screens only hits and unclear results are named; the others gave an inactive call; ! = a repeat was not active. In the library only some 0.86% were active in any assay of this set; here they are far more common.

COc1ccc(OC)c(CCC(=O)O)c1	none
COc1cccc(-c2nc(=S)c3c([nH]2)Oc2c(cccc2OC)C3)c1O	HIV TAR-Tat 35
CCOc1ccc(C2CC(=O)N3CN(c4ccc(OCC)cc4)CSC3=C2C#N)cc1 (stereo unspecified)	none
Cc1ccc(N=C2NC(=O)/C(=C/c3ccc(O)c(Br)c3)S2)cc1Cl	CDC25B-CDK2 inh 8.8 (no result: HIV TAR-Tat)
CCOC(=O)C(O)(c1ccc(N=Cc2ccccc2O)cc1)C(F)(F)F (stereo unspecified)	none (no result: HIV TAR-Tat)
c1ccc(C(c2ccccc2)c2ccn[nH]2)cc1	none (no result: HIV TAR-Tat)
CS(=O)(=O)N1CCc2cc(C(=O)N3CCCCC3)ccc21	none
O=c1[nH]c(-c2ccccc2O)nc2c1Cc1cc(Cl)ccc1O2	none
Cc1cc(Cl)ccc1OCc1cc(=O)n2nc(-c3ccco3)sc2n1	HIV TAR-Tat 13
COc1cccc(C2N3CC4(C)CN2CC(c2ccccc2)(C3)C4=O)c1O (stereo unspecified)	HIV TAR-Tat 4.2
COC(=O)C1=C(C)N=C2SCCC(=O)N2C1c1ccc(C(C)C)cc1 (stereo unspecified)	none
Cc1ccc2c(c1)-c1c(cnn1CC(=O)NCC1CCCO1)CO2 (stereo unspecified)	none
Nc1nc(CN2CCN(c3ccccc3)CC2)nc(Nc2ccc(Oc3ccccc3)cc2)n1	none (no result: CDC25B-CDK2 inh)
O=C(O)C1Cc2c([nH]c3ccccc23)CN1 (stereo unspecified)	CDC25B-CDK2 inh 16 (no result: HIV TAR-Tat)
CC1=CC(=O)N(c2nc(-c3ccc(Cl)cc3)cs2)C1=O	none (no result: HIV TAR-Tat)
C=C1c2c(Cl)ccc(O)c2C(O)=C2C(=O)[C@]3(O)C(O)=C(C(N)=O)C(=O)[C@@H](N(C)C)[C@@H]3[C@@H](O)[C@H]12	HIV TAR-Tat 20 (no result: CDC25B-CDK2 inh)
CCOc1ccc(CNS(=O)(=O)c2cn(C)cn2)cc1OC	none (no result: CDC25B-CDK2 inh)
CC(C)C1Cc2c(sc3nc(SCc4ccccc4)nc(N)c23)CO1 (stereo unspecified)	none (no result: HIV TAR-Tat)
O=C1c2[nH]nc(-c3ccccc3O)c2C(c2ccc(O)cc2)N1Cc1ccncc1 (stereo unspecified)	none
CCN(CC)CCNC(=O)c1ccc2c(=O)[nH]c3c(C(=O)NC(C)C)sc(=S)n3c2c1	HIV TAR-Tat 6.4 (no result: CDC25B-CDK2 inh)
COc1cccc2c1Oc1nc(-c3ccc(Br)cc3)[nH]c(=O)c1C2	none
O=C(O)CCSc1ncnc2c1sc1cccc(F)c12	HIV TAR-Tat 5.4
O=S(=O)(c1ccccc1)N1CCSC1c1ccc(Cl)cc1 (stereo unspecified)	none
Cc1cc(-c2ccc(C)c(S(=O)(=O)NCc3cccnc3)c2)on1	none (no result: CDC25B-CDK2 inh)
O=C(CSc1nc2ccccc2c(=O)[nH]1)NCc1ccc2c(c1)OCO2	HIV TAR-Tat 14 (no result: CDC25B-CDK2 inh)
Brc1ccc(CNc2n[nH]c(-c3ccco3)n2)cc1	none
COc1ccc(Nc2nc(-c3cc4c(ccc5ccccc54)oc3=O)cs2)cc1	CDC25B-CDK2 inh 10 (no result: HIV TAR-Tat)
COc1ccc(NC(=O)c2sc(=S)n3c2[nH]c(=O)c2sccc23)cc1OC	HIV TAR-Tat 9.21 (no result: CDC25B-CDK2 inh)
CC1=NN(c2nc(-c3ccc(Cl)cc3)cs2)C(=O)/C1=C\c1ccc2c(c1)OCO2	CDC25B-CDK2 inh 6.9 (no result: HIV TAR-Tat)
Oc1ccccc1-c1nnc(-c2ccccc2)o1	none (no result: CDC25B-CDK2 inh)
CC1CCN(C(=O)CSc2nc(-c3ccco3)nc3cc(=O)[nH]n23)CC1	HIV TAR-Tat 9.2 (no result: CDC25B-CDK2 inh)
O=C(NCCO)c1ccc2nc3c4ccccc4c4ccccc4c3nc2c1	CDC25B-CDK2 inh 8.2 (no result: HIV TAR-Tat)
CCNc1cc(N2CCOCC2)c2noc3c2c1C(=O)c1ccccc1-3	HIV TAR-Tat 11.2
O=C(O)CCCNc1cc(N2CCCC2)c2noc3c2c1C(=O)c1ccccc1-3	none
CCCc1[nH]nc2c1C(c1ccc(C(=O)OC)cc1)C(C#N)=C(N)O2 (stereo unspecified)	none
Cc1ccc2c(c1)cc1c(=O)n(CC(=O)O)nc(C)n12	none
Cn1c(SCC(=O)Nc2nc3ccccc3s2)ncc(C(=O)Nc2ccc(F)cc2)c1=O	none (no result: CDC25B-CDK2 inh)
CC(=O)N1N=C(c2cccc3ccccc23)OC1c1cc(C)nc2ccccc12 (stereo unspecified)	none (no result: CDC25B-CDK2 inh)
CC(CC(=O)NCCc1ccco1)S(=O)(=O)c1ccc2c(c1)CCN2C(=O)C1CC1 (stereo unspecified)	none (no result: CDC25B-CDK2 inh)
Cc1[nH]c2ccccc2c1SCC(=O)NNC(=O)Nc1cccc(Cl)c1	CDC25B-CDK2 inh 14 (no result: HIV TAR-Tat)
Clc1cc2c(c3ncccc13)OCN(CCc1ccccc1)C2	none (no result: HIV TAR-Tat)
COc1cccc(C2CC(=O)N3CN(c4ccc(OC)cc4OC)CSC3=C2C#N)c1 (stereo unspecified)	CDC25B-CDK2 inh 5.9
CCOc1ccc2c(c1)C(C)=CC(C)(C)N2S(=O)(=O)c1ccc(Br)cc1	none
CCc1nnc(NC(=O)C2C3C=CC(O3)C2C(=O)O)s1 (stereo unspecified)	none (no result: HIV TAR-Tat)
O=C(O)c1cc(-c2ccccc2)nc2n[nH]c(-c3ccccc3)c12	none (no result: CDC25B-CDK2 inh)
Cc1cc(C)n(CCc2nc3c4ccccc4n(CC(=O)c4ccc(F)cc4)c(=O)n3n2)n1	none
CC(=O)N1CCN(CCn2c(C)c3c(=O)n(-c4nc5ccccc5s4)[nH]c3cc2=O)CC1	none
CC1CCCCC1NC(=O)C1(C)Cn2c(cc3occc32)C(=O)N1C1CCCCC1 (stereo unspecified)	none (no result: CDC25B-CDK2 inh)
CCc1nnc2c(N3CCc4ccccc4C3)nc3ccccc3n12	none (no result: CDC25B-CDK2 inh)
CCC(=O)N1c2ccc(C)cc2C(=C2SC(C(=O)OC)=C(C(=O)OC)S2)C(=S)C1(C)C	none
COc1ccc2c(c1)oc(=O)c1ccccc12	none
Cc1cccc(NNC(=O)C2CCC2)c1	none (no result: HIV TAR-Tat)
COc1ccc2c(c1)Cc1sc(NC(=O)c3ccc(OC)c(OC)c3)nc1-2	CDC25B-CDK2 inh 19
CC(=O)n1c2ccc(F)cc2c2nc3ccccc3nc21	none (no result: HIV TAR-Tat)
O=C(NCc1ccco1)c1cc2nc(-c3ccc(Br)cc3)cc(C(F)(F)F)n2n1	none (no result: CDC25B-CDK2 inh)
Cc1nc2cc(S(=O)(=O)N3CCC(C(=O)N4CCCCC4)CC3)ccc2n1C1CCCC1	none
CCc1ccc2nc(Nc3ncc4c(n3)CC(c3ccco3)CC4=O)nc(C)c2c1 (stereo unspecified)	HIV TAR-Tat 32
COCCCN1CCn2c(nc3cc(NS(C)(=O)=O)ccc32)C1	none
CC(CS(=O)(=O)c1ccc2c(c1)NC(=O)CS2)C(=O)NCc1ccco1 (stereo unspecified)	HIV TAR-Tat 5.3 (no result: CDC25B-CDK2 inh)
CC1CCN(c2cc(NCCCN(C)C)c3c4c(onc24)-c2ccccc2C3=O)CC1	HIV TAR-Tat 16
CSc1cnc(Nc2nc(-c3ccc(Br)cc3)cs2)nc1	none
Cc1ccc(Nc2ncnc3ccccc23)cc1C	CDC25B-CDK2 inh 11! (no result: HIV TAR-Tat)
O=C(Nc1nn2c(-c3ccco3)nnc2s1)c1cccc(F)c1	none
CC(C)c1ccc2c(c1)[C@@H]1C=CC[C@@H]1[C@H](c1ccc(C(=O)O)cc1)N2	none (no result: HIV TAR-Tat)
Cc1ccc(Nc2nc(-c3ccc(O)cc3)cs2)nc1	none
Cc1cc(C(=O)C(=O)Nc2nnc(-c3ccco3)s2)c(C)n1-c1cccc(Cl)c1	HIV TAR-Tat 8.57
O=C(NCc1ccccn1)C1CCN(S(=O)(=O)c2cccc3nonc23)CC1	none (no result: CDC25B-CDK2 inh)
O=C(NCc1ccco1)c1ccc2c(=O)[nH]c3c(C(=O)NCC4CCCO4)sc(=S)n3c2c1 (stereo unspecified)	HIV TAR-Tat 4.7 (no result: CDC25B-CDK2 inh)
CCC(C)C1NC(=S)N(Cc2ccccc2)C1=O (stereo unspecified)	none (no result: HIV TAR-Tat)
COc1ccc(O)c(C2=NN3C(C2)c2cccc(OC)c2OC3c2cccc(O)c2)c1 (stereo unspecified)	none
N#Cc1cnc(Nc2cccc(C(F)(F)F)c2)nc1N	none (no result: HIV TAR-Tat)

Source: PubChem (Center for Chemical Genomics, University of Michigan)
